The list is not random: actives were taken first. Their share in the collection is about 3.4%.
hgDAF-12 ag = H. glycines DAF-12 receptor agonists, primary screen, cell-based, luminescence, HEK293, GAL4 fusion, UAS-luciferase. activation, % at 6.8 µM. HEK293 GAL4-hgDAF12 UAS-luciferase reporter, agonist luminescence; normalized to butyrate control. Nuclear hormone receptor DAF-12 (Heterodera glycines), GAL4 fusion. actives 1.8% (n = 370,000);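 active = activation above a cutoff set at the mean of all screened compounds plus 3 SD, cut at about 10% in these data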
ssDAF-12 act = S. stercoralis DAF-12 nuclear receptor activators, primary screen, cell-based, luminescence, HEK293, GRIP1 co-expression, lit1-tk-luc; Nuclear hormone receptor DAF-12 (Strongyloides stercoralis); HEK293 ssDAF-12/GRIP1 lit1-tk-luc reporter; % of 3 µM dafachronic acid response; activation, % at 6.8 µM; actives 1% (n = 370,000); AID 652126, 2013;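 active = activation above the mean over all tested compounds plus 3 SD, cut at about 0.9% in these data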
NF-kB expr up = activators of NF-kB expression in neurons, primary screen, cell-based, HTS; human neuronal cells, NF-kB reporter expression; active compounds read high; fold change at 12.5 µM; actives 1.6% (n = 190,000); AID 1239, 2008; in the data active = fold change above about 3.3
hcDAF-12 act = H. contortus DAF-12 nuclear receptor activators, primary screen, cell-based, luminescence, HEK293, lit1-tk-luc reporter; activation, % at 6.8 µM; actives 1.4% (n = 370,000); HEK293 hcDAF-12 lit1-tk-luc reporter; 0% DMSO, 100% Δ7-dafachronic acid;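 active = activation above the mean of all tested compounds plus 3 SD, cut at about 5.5% in these data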
APP 5'UTR act = activators of APP 5'UTR luciferase reporter, primary screen, SH-SY5Y cells | SH-SY5Y APP 5'UTR luciferase reporter, luminescence; zero percent = DMSO vehicle wells | activation, % at 2 µM | actives 1% (n = 190,000);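 active = activation above a set limit, based on mean plus 3 SD of controls, cut at about 140% in these data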
Hits are given with their value; – = inactive; · = no result given.

SMILES | hgDAF-12 ag | ssDAF-12 act | NF-kB expr up | hcDAF-12 act | APP 5'UTR act
Cc1ccccc1NC(=O)NCCc1nc2ccccc2[nH]1 | – | – | – | – | –
COc1cc2ccc(-c3ccc4ccccc4n3)cc2cc1OC | – | – | · | – | ·
O=C(CSc1nnc(-c2ccco2)n1-c1ccc(Cl)cc1)Nc1ccccc1-c1ccccc1 | – | – | · | – | ·
Cc1c(C)c2ccc(OC(C)C(=O)N[C@@H](Cc3c[nH]c4ccccc34)C(=O)O)c(C)c2oc1=O (some centres undefined) | – | – | · | 5.9 | ·
CN(C)S(=O)(=O)Oc1cccc(C(=O)Nc2ccc(Cl)c(Cl)c2)c1 | – | – | 4.2 | – | 174
C/C(=N\Nc1ncc(Cl)cc1Cl)c1ccc2c(c1)OCO2 | – | – | – | – | –
CCn1c(SCc2ccccc2Cl)nnc1-c1ccccc1OC | – | – | · | – | ·
CCOc1ccc2nc(SCC(=O)c3ccc(Cl)s3)sc2c1 | – | – | – | – | –
COc1ccccc1/C=C/C(=O)Oc1cccc2cccnc12 | – | – | – | – | –
C[C@H]1C(=O)CC[C@@]23CCCN2C(=O)CCC[C@@H]13 | – | – | · | – | ·
On1c(-c2ccccc2)nc2ccc(Cl)cc21 | 12 | – | – | – | ·
COc1ccc(CNC(=O)Cc2csc(Nc3nc(=S)[nH]c4ccccc34)n2)cc1 | – | 1.0 | – | – | –
COC(=O)c1cc(=O)n(Cc2ccc(F)cc2)c(=NCc2ccc(F)cc2)s1 | – | 1.4 | – | – | –
COC(=O)c1ccc(Oc2cc(C)nc(-n3nc(C)cc3C)n2)cc1 | – | – | 3.9 | – | –
Cc1nc2ccccc2c(=O)n1NC(=O)c1ccc(Cl)cc1 | – | – | · | – | ·
CC(=O)c1c(C)[nH]c(C(=O)Nc2ccc(Cl)cc2F)c1C | 11 | – | · | – | ·
CCc1ccc(N2C(=O)C[C@@](C#N)(C(=O)OC)[C@H]2c2ccccc2)cc1 | – | – | · | – | ·
CC1NC(=O)c2cc3ccccc3cc2-n2c1nc1cc(Cl)ccc1c2=O (centres undefined) | – | 1.1 | · | – | ·
Cc1cc2oc(C(=O)NCC(c3ccco3)N3CCCC3)c(C)c2cc1C (centres undefined) | – | 3.6 | · | – | ·
C/C(=N\Nc1nc2c(s1)CCCC2)c1ccc(Cl)cc1 | – | – | – | 6.3 | –
NC(=O)c1ccccc1NC(=O)c1ccc2c(c1)OCO2 | 11.3 | – | · | – | ·
CCN(CC)c1ccc(/C=N/NC(=O)c2c[nH]c3ccccc23)cc1 | – | – | – | 5.9 | –
Cc1ccc(CCNC(=O)C2CC(c3ccccc3[N+](=O)[O-])=NO2)cc1 (centres undefined) | – | – | – | – | –
COc1ccc(C(=O)NCCS(=O)(=O)N2CCCCCC2)cc1 | – | – | · | – | ·
NC(=O)C1=C[C@H](C2CCCCC2)C[C@H](OCc2ccc(CO)cc2)O1 | – | – | 3.84 | – | –
SMILES | hgDAF-12 ag | ssDAF-12 act | NF-kB expr up | hcDAF-12 act | APP 5'UTR act
O=C(O)c1nnsc1-c1csnn1 | – | – | · | – | ·
COc1ccc(C(=O)Nc2cnc3ccccn3c2=O)cc1 | 11.7 | – | – | – | –
COC(=O)[C@H]1C[C@@]2(N3CCCC3)c3ccccc3N(C(=O)OC(C)(C)C)[C@H]2N1C(=O)OC(C)(C)C | – | – | · | – | ·
COC(=O)[C@]12C[C@H](CC(=O)NCC3CCCCC3)C(=O)N(CCC3=CCCCC3)C1=C[C@H](C1CCCC1)O[C@@H]2C | – | – | · | – | ·
CN1CC=C(c2ccccc2)N(c2ccccc2)C1=O | – | – | · | – | ·
O=C(O)c1cn(Cc2cccnc2)c(=O)c2ccccc12 | · | · | – | · | –
O=C(NCCc1nc2ccccc2n1CCOc1cc(F)ccc1F)C1CCCCC1 | – | – | · | – | ·
O=C1CS/C(=N\NC(=O)c2ccccc2)N1 | – | – | · | – | ·
CN(C)CC(c1ccc(O)cc1)C1(O)CCCCC1 (centres undefined) | – | – | · | – | ·
Cn1c(=O)c(-c2cc(=O)[nH][nH]2)c(O)c2ccccc21 | – | – | – | 6.2 | –
COc1ccc(CCNC(=O)COC(=O)Cc2ccccc2[N+](=O)[O-])cc1 | – | – | · | – | ·
COc1ccc(/C=N/N=C2/SCC(=O)N2Cc2ccccc2)cc1 | 13 | – | · | – | ·
O=C(CSc1nc2ccccc2c(=O)n1NC(=O)c1ccccc1)c1ccccc1 | 12 | 1.2 | – | – | –
COc1cccc(NC(=O)Nc2nc3ncccn3c2-c2ccc(C(F)(F)F)cc2)c1 | – | – | · | – | ·
O=C(Nc1ccc(CN2CCOCC2)cc1)c1ccccc1F | 12 | – | – | – | –
Cc1ccc(-c2nc3sc4c(c3c(=O)n2N)CCCC4)cc1 | 12.0 | – | 5.06 | 5.8 | 143.2
N/C(=N\OC(=O)COc1ccc(Br)cc1Cl)c1cccnc1 | 12 | – | – | – | –
COc1ccc(C(=O)NCCS(=O)(=O)N2CCCC2)cc1 | – | – | · | 6.1 | ·
CCCCCC1=CCC/C1=N\NC(=O)c1ccc2c(c1)OCO2 | 11.6 | – | – | – | –
O=C(NC(=S)NCc1ccccc1)c1ccc(Br)o1 | – | – | · | – | ·
C#CCCN([C@@H](CC(C)C)C(=O)OC)S(=O)(=O)c1ccc(F)cc1Br | – | – | · | – | ·
COC(=O)c1ccc2nc(NC(=O)CSCC(=O)OCC(=O)c3ccccc3)sc2c1 | 13 | – | – | – | –
CCOc1ccc(/C=C2\SC(=S)N(N3C(=O)C4CC4C3=O)C2=O)cc1 (centres undefined) | – | – | – | 5.7 | –
CCOC(=O)C(C(C)=O)c1c(Br)c(O)c(O)c2c(C(=O)c3ccc(C)cc3)coc12 (centres undefined) | – | – | 4.5 | – | –
COc1ccc(-c2cc3ccccc3[nH]2)cc1 | – | – | · | 5.6 | ·
SMILES | hgDAF-12 ag | ssDAF-12 act | NF-kB expr up | hcDAF-12 act | APP 5'UTR act
Cc1ccc(-n2c(SCC(=O)c3ccc(Br)cc3)nnc2-c2ccncc2)cc1 | – | – | · | – | ·
CN1CCN(c2ccc(NC(=O)c3sc4ccccc4c3Cl)cc2)CC1 | 10.6 | – | – | – | 182.5
COc1ccc(NC(=O)Nc2ccccn2)cc1OC | – | 1.5 | · | – | ·
Nn1nnc2ccccc21 | – | – | · | – | ·
CCOc1ccc(C2CC=C(C(=O)O)CN2S(=O)(=O)c2ccc(C)cc2)cc1 (centres undefined) | – | – | · | – | ·
Cc1ccc(-c2nc(-c3ccccc3)no2)c(Cl)c1 | – | – | – | – | 166.4
Fc1ccccc1-c1nc(-c2ccncc2)no1 | – | 1.1 | · | – | ·
COc1cccc(/C=N/NC(=O)CCn2c3ccccc3c3ccccc32)c1 | – | 1.4 | – | – | –
Cc1nc2cc(-c3ccccc3)nn2c(N)c1-c1ccccc1 | – | – | · | – | ·

High-throughput results (PubChem BioAssay)
